Screening results as filed in PubChem.
Most compounds without a hit are left out; they make up all but 4% or so of the library.
Bead autofluor – flagged as autofluorescent in microsphere protease counterscreen; compound autofluorescence counterscreen, microsphere flow cytometry; stronger effect = higher value; fluorescence intensity (concentration not given with the values); 360,000 compounds, 3.1% hits; AID 624483; in the data active = fluorescence intensity above about 16000; inconclusive = no clear call, values can overlap the other calls
BoNT-A LC inh2 – inhibitors of Botulinum neurotoxin A light chain protease. multiplex microsphere protease substrate cleavage, flow cytometry. inhibition, % at 10 µM. 360,000 compounds, 0.17% hits. AID 588499; also: plate controls were buffer without enzyme for full effect and enzyme alone for no effect
DUSP3 inh – inhibitors of human VHR1 phosphatase (DUSP3); inhibition, % at 13.3 µM; P51452; 290,000 compounds, 0.52% hits; recombinant VHR phosphatase, pNPP absorbance; AID 1654; in the data active = inhibition above about 50%
Target sequence (P51452 whole entry, looked up): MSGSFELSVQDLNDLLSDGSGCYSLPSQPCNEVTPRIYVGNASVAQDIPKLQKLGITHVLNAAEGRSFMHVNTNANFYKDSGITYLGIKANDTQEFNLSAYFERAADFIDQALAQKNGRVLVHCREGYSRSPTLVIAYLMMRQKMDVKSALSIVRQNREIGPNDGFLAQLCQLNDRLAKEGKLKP
MazF activator – activators of E. coli MazEF toxin-antitoxin RNase. P0AE70. FAM/BHQ RNA-DNA oligo cleavage fluorescence, 5 h. activation, % at 20 µM. 350,000 compounds, 0.32% hits; in the data active = activation above about 50%
Target sequence (P0AE70 whole entry, looked up): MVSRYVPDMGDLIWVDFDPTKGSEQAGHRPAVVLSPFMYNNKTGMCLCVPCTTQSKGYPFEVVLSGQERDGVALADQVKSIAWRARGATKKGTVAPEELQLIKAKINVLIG
BoNT F protease – inhibitors of Botulinum neurotoxin F light chain protease; AID 588497; 360,000 compounds, 0.22% hits; inhibition, % at 10 µM; Multiplex microsphere protease cleavage assay, flow cytometry; in the data active = inhibition above about 35%, passing the limit was not always enough; inconclusive = no clear call, values can overlap the other calls; also: plate controls were buffer without enzyme for full effect and enzyme alone for no effect
Anthrax LF prot – anthrax lethal factor protease inhibition; multiplex microsphere protease cleavage assay, LF; 360,000 compounds, 0.12% hits; inhibition, % at 10 µM; AID 588501; P15917; also: plate controls were buffer without enzyme for full effect and enzyme alone for no effect
* marks the source's active call; other numbers are inactive results; ? = inconclusive; / = no result shown. Rule as the data show it, unless noted: active = inhibition above about 30%; inconclusive = no clear call, values can overlap the other calls; inactive = below that.

SMILES	Bead autofluor	BoNT-A LC inh2	DUSP3 inh	MazF activator	BoNT F protease	Anthrax LF prot
COc1ccc(Cl)cc1NC(=O)Nc1ccc(Br)cn1	17461*	?	7.6	0.4	-6.2	-3.0
O=c1[nH]c(=O)n(-c2ccc(F)cc2)c(O)c1C=Nc1ccccc1N1CCCC1	4930	-0.4	-1.3	205.8*	-23.9	-3.0
CCOc1ccc(S(=O)(=O)N2CCC(C(=O)NCc3ccccn3)CC2)cc1	3631	-6.0	35.0	3.9	-20.1	-1.2
O=C(COC(=O)CNC(=O)C1CCCCC1)Nc1ccc(Cl)cn1	21353*	-5.2	/	5.5	-5.2	-0.2
O=C(CCn1nnc2ccccc21)Nc1nnc(COc2ccc(F)cc2)s1	21872*	?	18.2	3.1	-1.2	-3.3
O=C(CSc1nc2cc3ccccc3cc2[nH]1)Nc1ccc(F)cc1	23788*	?	-6.0	5.8	1.1	-1.1
O=C(OCC#CCSc1nnc(-c2cccc3ccccc23)o1)c1ccc(Cl)cc1	2908	0.2	/	-3.4	-2.9	-10.6
CCCCn1c(N)c(N(CC)C(=O)c2ccccc2C)c(=O)[nH]c1=O	6193	1.3	52.0*	13.4	-0.1	-1.1
CCSc1ncnc2sc3c(c12)CCC3	20242*	1.1	14.8	-6.6	0.8	-1.0
Cc1ccc(NC(=O)CCn2nc(C)cc2C)c(C)c1	5512	0.6	-11.2	2.1	-5.5	-3.5
COc1ccccc1NC(=O)CSc1nnc(Cc2cccn2C)n1CCc1ccccc1	24958*	-3.5	16.6	-0.9	-7.4	-2.7
Cc1ccc(-n2c(N)c(C#N)c(-c3ccccc3)c(C#N)c2=O)cc1	2613	0.3	35.1	4.0	-1.5	-2.2
Cc1cc(C(=O)N(C)Cc2ccc(Br)cc2)no1	3426	-2.3	35.6	2.0	-7.7	-4.5
Cc1ccc2c(c1)C(=O)CC1(CCCC1)O2	4118	-0.3	22.5	-0.3	-7.9	-0.3
O=C(CCNC(=O)c1ccco1)Nc1nc2ccccc2s1	6626	-2.7	/	-4.3	-0.6	-0.6
NC(=O)c1nn(-c2cccc(Cl)c2)c(=O)cc1O	16281*	0.2	16.4	8.3	-0.4	-7.1
Nc1nonc1C(=O)OCC(=O)N1CCOCC1	20876*	?	5.9	7.3	-5.4	-7.0
COC1C(OC(=O)c2ccc(C)[nH]2)C(O)C(Oc2ccc3c(O)c(NC(=O)c4ccc(O)c(CC=C(C)C)c4)c(=O)oc3c2Cl)OC1(C)C (stereo not drawn)	4283	-0.4	27.7	54.7*	-1.0	-4.4
CCc1nc(OCc2ccccc2)c2sc3nc4c(cc3c2n1)COC(C)(C)C4	21172*	?	16.1	9.9	7.8	-8.3
COc1ccc(Br)cc1CNCCSc1nnnn1C	22723*	0.4	35.1	11.7	-7.5	-0.9
CCN(CC)S(=O)(=O)c1ccc(NC(=O)CCNC(=O)c2ccco2)cc1	3872	-2.2	6.4	-0.2	-20.5	-2.5
CCc1c(C(=O)Nc2nnc(C3CC3)s2)csc1C	21291*	?	-3.8	7.1	0.0	1.3
O=C(/C=C/c1ccccc1Cl)Nc1ccc(-c2nnc3n2CCCCC3)cc1	9399	3.0	-0.8	2.7	8.2	4.3
O=C(CN(Cc1cccs1)C(=O)CN1C(=O)COc2ccccc21)NCc1ccco1	19004*	7.3	-5.6	4.1	6.7	-5.6
CC(Oc1ccc2ccc(=O)oc2c1)C(=O)NCCN1CCOCC1 (stereo not drawn)	4029	1.8	-8.2	-2.9	-0.6	-0.3
SMILES	Bead autofluor	BoNT-A LC inh2	DUSP3 inh	MazF activator	BoNT F protease	Anthrax LF prot
O=C(c1cccc2c1-c1ccccc1/C2=N/O)N1CCCCC1	20508*	?	18.8	2.1	-2.8	3.0
Cc1ccc(S(=O)(=O)N2CCC(C(=O)N3CCC[C@H]3C(=O)NCc3ccccc3)CC2)cc1	21009*	-4.8	10.9	-3.7	-5.6	-0.1
CCN(CCNC(=O)C1CCN(Cc2nc(-c3cccc(Cl)c3)oc2C)CC1)c1ccccc1	20469*	-0.1	-7.7	11.3	-4.4	-9.9
CCCN1CCC2(CC1)NC(C(=O)O)Cc1c2[nH]c2ccccc12 (stereo not drawn)	3821	1.3	-14.3	0.7	-4.3	0.0
CCNS(=O)(=O)c1ccc2c(c1)n(C)c(=O)n2C	22262*	3.6	14.6	6.9	2.3	1.1
Cc1c(NS(=O)(=O)c2ccc3[nH]c(=O)[nH]c3c2)c(=O)n(-c2ccccc2)n1C	20240*	6.3	-3.8	-1.6	6.5	1.3
